Test results from ChEMBL document CHEMBL4513135, “CO-ADD screening of IQOG CSIS (Spain) compounds”.
Entries with a potency or affinity are not part of this list.

tested on: Cryptococcus neoformans; conditions: Concentration 32 ug.mL-1; ASSAY_TEST Inhibition of Fungal Growth; detection method Resazurin; Absorption (OD600-OD570); plate type 384well; NBS; CORNING #3640

Structure (SMILES)	Inhibition [%]
O=C(COc1ccc2ccccc2c1)N/N=C/c1c[nH]c2ccccc12	-4.09
N#CC1(Br)C(=NBr)Oc2ccc3ccccc3c2C1c1ccccc1[N+](=O)[O-] (stereo not given)	-80.32
C#CCNc1nc(N)c(C#N)c(-c2ccccc2)c1C#N	-2.34
Cl.ClCCCC1CCNCC1	-2.91
CCOC(=O)C1=C(C)Nc2nc3c(c(N)c2C1c1ccc([N+](=O)[O-])cc1)CCCC3.Cl (stereo not given)	-58.17
CCOC(=O)CCc1c[nH]c2ccccc12	-6.58
O=C(NCc1ccccc1)c1cc2ccccc2[nH]1	-6.86
COC(=O)C(=Cc1ccc([N+](=O)[O-])cc1)NC(=O)c1ccccc1	-0.7
CNC(=O)c1c(Cl)c2cc(OCc3ccccc3)ccc2n1C	-46.6
C/C(Cc1ccccc1)=N\NC(=O)c1c[nH]c2ccccc12	2.61
C#CCN(C)Cc1cc2cc(OCc3ccc(OC)c4ncccc34)ccc2n1C	-26.86
Cn1c(C(=O)NCc2ccccc2)cc2cc(OCCCC3CCN(Cc4ccccc4)CC3)ccc21	-77.02
N#CC1=C(N)Oc2c(ccc3ccccc23)C1c1cccc([N+](=O)[O-])c1 (stereo not given)	-36.01
CC1CN(C)c2c(C#N)c(-c3ccccc3)c(C#N)c(=N)n21 (stereo not given)	-66.3
C#CCN(C)c1nc(N(C)CC#C)c(C#N)cc1C#N	-56.65
N#Cc1c(N)nc(N2CCOCC2)c(C#N)c1-c1ccccc1	-3.16
Cc1ccc2nc(Cl)c(/C=N/C(C)(C)C)cc2c1	-0.47
O=C1OC(c2ccc([N+](=O)[O-])cc2)=NC1=Cc1ccccc1	-5.52
NNC(=O)Cc1c[nH]c2ccccc12	-6.14
O=C(N[C@H]1CC[C@@H](Br)[C@@H](Br)C1)C(F)(F)F	-47.65

Structure (SMILES)	Inhibition [%]
COc1ccccc1C1c2ccc3ccccc3c2Oc2nc3c(c(N)c21)CCCC3 (stereo not given)	-4.38
CCOC(=O)c1cc2ccccc2[nH]1	-5.94
COc1nc2ccccc2cc1C=O	-2.5
C#CCNc1nc(NCCCC2CCN(Cc3ccccc3)CC2)c(C#N)cc1C#N.Cl	-40.38
CCOc1nc(N)c(C#N)c(-c2ccccc2)c1C#N	-46.51
Cl.NNN1CCc2ccccc21	-9.55
CN(C)c1nc(Cl)c(C#N)c(-c2ccccc2)c1C#N	-9.38
Cl.ClCCCCN1CCCCC1	-8.6
C#CCNc1nc(OC)c(C#N)c(-c2ccccc2)c1C#N	-26.89
CCOC(=O)C1=C(C)Nc2nc3c(c(N)c2C1c1cccc(OC)c1)CCCC3 (stereo not given)	-90.12
COC(=O)C(=Cc1ccc(OC)cc1)NC(=O)c1ccccc1	-1.73
C#CCN(C)c1nc(Cl)c(C#N)c(-c2ccccc2)c1C#N	-24.12
O=C(Cc1c[nH]c2ccccc12)NN=Cc1ccccc1	-1.93
COc1nc2nc3c(c(N)c2cc1C#N)CCCC3	-84.27
COc1ccc(C2C(C#N)=C(N)Oc3ccc4ccccc4c32)cc1 (stereo not given)	-30.57
O=C1OC(c2ccccc2)=NC12CC2c1ccc([N+](=O)[O-])cc1 (stereo not given)	-2.27
COc1ccc(C2c3ccc4ccccc4c3OC(=NBr)C2(Br)C#N)cc1OC (stereo not given)	-80.16
COc1ccc(C2c3c(nc4c(c3N)CCCC4)Oc3ccc4ccccc4c32)cc1 (stereo not given)	1.85
N#Cc1cc2c(N)n[nH]c2nc1N	-4.92
Cl.NC1(C(=O)O)CC1c1ccccc1 (stereo not given)	-5.74
